Screening data (PubChem BioAssay)
This is a sample that favours compounds with a hit; in the whole collection about 27% have one here.
sEH act: soluble epoxide hydrolase activators, primary screen, biochemical, human sEH; purified human sEH enzymatic activity, activator screen; activation, % at 2 µM; 91,000 compounds, 0.04% hits; AID 717, 2007; in the data active means activation above about 37%
Target sequence (P34913 whole entry, looked up): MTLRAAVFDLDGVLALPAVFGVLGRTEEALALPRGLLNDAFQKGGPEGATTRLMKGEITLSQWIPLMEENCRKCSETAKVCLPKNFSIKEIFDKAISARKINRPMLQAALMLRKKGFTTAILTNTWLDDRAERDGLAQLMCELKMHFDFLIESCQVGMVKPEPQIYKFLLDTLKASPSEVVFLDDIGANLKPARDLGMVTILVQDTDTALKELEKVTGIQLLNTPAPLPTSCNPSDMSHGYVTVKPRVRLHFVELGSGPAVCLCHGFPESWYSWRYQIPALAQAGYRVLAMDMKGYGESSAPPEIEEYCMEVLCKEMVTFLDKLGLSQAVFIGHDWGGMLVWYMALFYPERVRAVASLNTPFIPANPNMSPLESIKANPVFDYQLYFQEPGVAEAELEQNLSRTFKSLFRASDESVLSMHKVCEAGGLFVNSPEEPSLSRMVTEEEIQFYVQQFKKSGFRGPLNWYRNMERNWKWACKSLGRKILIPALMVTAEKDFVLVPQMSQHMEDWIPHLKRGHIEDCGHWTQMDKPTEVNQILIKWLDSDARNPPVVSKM
sEH inhibitor: soluble epoxide hydrolase inhibitors, primary screen, biochemical, human sEH; Bifunctional epoxide hydrolase 2 (Homo sapiens), P34913; 91,000 compounds, 0.34% hits; recombinant human sEH enzymatic activity assay; inhibition, % at 2 µM; in the data active means inhibition above about 80%
CYP2C19 inhib: blockers of cytochrome P450 2C19 activity – biochemical, luminescence, ADME assay, primary screen; P33261; 96,000 compounds, 21% hits; CYP2C19 Supersomes, luciferin-H EGE luminescence, 30 min; AID 778, 2007; inhibition, % at 5 µM;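 active means CYP2C19 inhibition above a set limit at 5 µM in the primary screen, cut at about 50% in these data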;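 further: plate controls were negative control wells for no effect and 2.5 mM tranylcypromine positive control for full effect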
CYP2C9 inh: blockers of cytochrome P450 2C9 activity – biochemical, luminescence, ADME assay, primary screen. CYP2C9 Supersomes, luciferin-H conversion. inhibition, % at 5 µM. 96,000 compounds, 20% hits. AID 777, 2007;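 active means blocking of liver enzyme CYP2C9 beyond about 50% at 5 µM, limit read from the data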
CYP2C19 activ: human CYP2C19 activators, primary screen, biochemical, luminescence; recombinant CYP2C19, luciferin-H EGE luminescence; hits give high values; 0 = fully inhibited enzyme, 1 = untreated enzyme; AID 1025, 2008; 96,000 tested, under 10 active; activation factor at 5 µM;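 active means activation factor of at least 2 at 5 µM in the primary screen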;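 further: 0 = wells with 2.5 mM tranylcypromine and 1 = vehicle-only wells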
CYP2C9 act: human CYP2C9 activators, primary screen, biochemical, luminescence; Cytochrome P450 2C9 (Homo sapiens), P11712; recombinant CYP2C9, luciferin-H conversion; hits give high values; factor 1 = untreated enzyme, 0 = blocked; AID 1024, 2008; 96,000 compounds, 1.4% hits; activation factor at 5 µM;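 active means activation factor of 2 or more for CYP2C9 at a 5 µM dose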;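 further: 0 = sulfaphenazole-blocked wells and 1 = vehicle-only wells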
Active calls of the source: *; . = no result shown.

SMILES	sEH act	sEH inhibitor	CYP2C19 inhib	CYP2C9 inh	CYP2C19 activ	CYP2C9 act
CCc1nnc(NC(=O)CSc2nnc(-c3cccnc3)n2CC)s1	10	-12	-2	19	1	0.8
Cc1ccc(-c2noc(CN(C(=O)Cc3ccccc3)C(C)C)n2)cc1	-1	-1	74*	78*	0.3	0.2
COc1ccc(-c2nnc3sc(-c4ccccc4OC)nn23)cc1	.	.	-4	19	1	0.8
Cc1cccc(C)c1NC(=O)C(NC=O)c1ccc(Cl)cc1 (stereo unspecified)	0	0	58*	-5	0.4	1.1
CN1C(=O)/C(=C/c2cn(CC(=O)N3CCCCC3)c3ccccc23)c2ccccc21	16	-14	75*	98*	0.2	0
c1ccc2c(c1)oc1c(Nc3ccc4c(c3)OCCO4)ncnc12	18	-20	20	-6	0.8	1.1
CCCOc1ccc(C(=O)NC(C)C(=O)O)cc1 (stereo unspecified)	0	0	-12	-18	1.1	1.2
COc1ccc2[nH]c(=O)c(C(c3nnnn3C3CCCC3)N(C)C3CCCCC3)cc2c1 (stereo unspecified)	2	-2	1	-7	1	1.1
CCCCNC(=O)CSc1nnc(-c2ccc(S(=O)(=O)N3CCCC3)cc2)n1C	-8	12	.	.	.	.
CC(C)C[C@H](NC(=O)OC(C)(C)C)c1nnc(SCC(=O)Nc2ccc(Br)cc2)o1	11	-13	65*	24	0.3	0.8
O=C(c1c(O)c2ccccc2oc1=O)C1CCC1	.	.	-7	28	1.1	0.7
Cc1ccc(S(=O)(=O)N2CCCCC2C(=O)N2CCN(Cc3ccccc3)CC2)cc1 (stereo unspecified)	-4	6	85*	-195	0.2	2.9*
CCCCn1c(=O)c2ccccc2c2ccccc2c1=O	6	-6	82*	72*	0.2	0.3
COc1ccc(N(Cc2ccccc2)C(=O)CSc2nnc(Cn3nnc4ccccc43)o2)cc1	-13	15	42	74*	0.6	0.3
Cc1cccc(-n2ccnc2SCC(=O)Nc2nnc(C)s2)c1	-4	3	-7	-38	1.1	1.4
Cc1cc(C(=O)N/N=C/c2cccc([N+](=O)[O-])c2)c(C)o1	24	-28	8	10	0.9	0.9
O=c1c([N+](=O)[O-])c(N2CCCCCC2)c2ccccc2n1-c1ccccc1	8	-5	0	7	1	0.9
CC(=O)Nc1ccccc1-c1nc2ccc(C(=O)N3CCN(c4cccc(C)c4)C(C)C3)cc2[nH]c1=O (stereo unspecified)	2	-5	70*	87*	0.3	0.1
C/C(N)=C(/C#N)C(=O)CSc1nnc(NC(C)C)s1	-11	13	56*	31	0.4	0.7
O=S(=O)(c1cc(Cl)ccc1Cl)N1CCNCC1	4	-6	30	-20	0.7	1.2
O=C(C1CCCN1S(=O)(=O)c1cccc2cccnc12)N1CCc2ccccc2C1 (stereo unspecified)	-2	1	20	15	0.8	0.8
Cc1cccc(NC(=O)c2ccc(N(C)C3CCCCC3)c([N+](=O)[O-])c2)n1	-5	7	3	20	1	0.8
COc1ccc(-n2c(SCC(N)=O)nc3sc4c(c3c2=O)CCN(C)C4)cc1	.	.	73*	33	0.3	0.7
O=C(NC1CCCCNC1=O)c1ccc(Cl)cc1 (stereo unspecified)	-1	-1	-14	52*	1.1	0.5
CCOc1ccccc1C1C(C#N)=C(N)SC(N)=C1C#N	-14	15	52*	-7	0.5	1.1
SMILES	sEH act	sEH inhibitor	CYP2C19 inhib	CYP2C9 inh	CYP2C19 activ	CYP2C9 act
CCCN(c1ccc(C(C)C)cc1)S(=O)(=O)c1c(C)noc1C	-10	11	38	82*	0.6	0.2
Cc1cc2c(nn1)CCC/C2=N\O	1	-1	-10	-14	1.1	1.1
CCOc1ccc2cc(C#N)c(SCC(=O)N3CCCC3)nc2c1	5	-9	.	.	.	.
COc1ccc(C(=O)Nc2ccc(Cl)cc2C(=O)N2CCCC(C)C2)cc1 (stereo unspecified)	18	-17	33	23	0.7	0.8
COC(=O)c1ccc(Cn2nc(C)c(Br)c2C)cc1	-6	5	99*	70*	0	0.3
O=C(NC1CCCCC1)C1CCCN(S(=O)(=O)c2cnc[nH]2)C1 (stereo unspecified)	.	.	60*	28	0.4	0.7
CCOC(=O)N1CCN(c2ccc(O)cc2)CC1	-7	10	-5	-4	1	1
CCOC(=O)CSc1cc(CS(=O)c2ccc(Cl)cc2)nc(-c2ccccc2)n1 (stereo unspecified)	-20	20	100*	85*	0	0.1
COC(=O)c1ccc(C2Nc3ccc(/C(C)=N/NC(=O)C(OC)c4ccccc4)cc3C3C=CCC32)cc1 (stereo unspecified)	-2	5	24	34	0.8	0.7
CSc1nnc(-c2sc3cc(C(F)(F)F)cnc3c2-c2ccccc2)n1C	8	-8	25	71*	0.7	0.3
COc1ccccc1NC(=O)N1CCN(c2ccccn2)CC1	.	.	25	-78	0.7	1.8
O=c1cc(-c2ccco2)oc2c1ccc1ccccc12	-5	1	6	50	0.9	0.5
COC(=O)CSc1nnc(-c2ccc(S(=O)(=O)N3CCCCC3)cc2)o1	-3	3	38	64*	0.6	0.4
CCOc1ccc2nc(SCC(=O)N3CCN(C(=O)c4ccco4)CC3)sc2c1	-5	8	29	53*	0.7	0.5
COc1cccc(-c2nn(C)c3sc(C(=O)N4CCN(c5ccccn5)CC4)cc23)c1	.	.	42	80*	0.6	0.2
O=C(Nc1ccn(Cc2ccccc2F)n1)c1ccc(COc2ccccc2Cl)cc1	8	-6	79*	86*	0.2	0.1
Cc1ccccc1S(=O)(=O)c1c(C)cc(C)n(CC(C)C)c1=O	-8	5	82*	81*	0.2	0.2
O=C(c1ccc(C(=O)N2CCCc3ccccc32)nc1)N1CCCc2ccccc21	.	.	12	11	0.9	0.9
COc1ccc(C2C(C#N)=C(N)Oc3c2oc(CO)cc3=O)c(OC)c1OC (stereo unspecified)	.	.	6	17	0.9	0.8
C#CC(CC)(CC)NC(=O)c1c(C)noc1C	.	.	4	-6	1	1.1
O=C(Nc1ccccc1)Nc1cccc(Cl)c1	-60	60	30	-30	0.7	1.3
O=C(Nc1ccccc1-c1nnc(SCc2ccccc2)o1)c1ccccc1	9	-6	16	79*	0.8	0.2
CCSc1nnc(-c2cccs2)o1	11	-8	-6	-1	1.1	1
